From PubChem BioAssay
Calb FLC – C. albicans growth modulation with fluconazole. growth inhibition, % (no concentration beside the values). AID 1979. 300,000 compounds, 0.57% hits. C. albicans CaCi-2 (fluconazole-resistant clinical isolate) + fluconazole, Alamar Blue growth, 48 h;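 active means growth inhibition above about 58% in most replicates, limit read from the data, passing the limit was not always enough; inconclusive means exactly half the replicates above a set limit; inactive means most replicates below a set limit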;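 further: all wells also contain fluconazole at 8 µg/ml as a sub-toxic cotreatment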
Cardio protect – myocardial damage modulation in H9c2 cells; H9c2 cardiomyocytes, H2O2 injury protection, ATPLite, 2 h; 360,000 compounds, 0.63% hits; protection from H2O2 cell death, % at 20 µM;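 active means compounds giving at least 50% protection of heart cells from peroxide-induced death in the single-dose screen, raw or plate-pattern-corrected value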
PHOSPHO1 block – inhibitors of human PHOSPHO1 phosphatase. inhibition, % at 13.3 µM. recombinant PHOSPHO1, absorbance phosphatase assay. 290,000 compounds, 1.1% hits; in the data active means inhibition above about 60%
KCC2 mod – modulators of human KCC2 chloride dependent transport; Q9H2X9; AID 1456; KCC2 cells, thallium flux FluoZin-2 fluorescence; B-score of Tl+ flux slope (higher = more flux/activation; lower = inhibition) at 10 µM; 190,000 compounds, 2.2% hits;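 active means thallium flux slope and its plate-corrected score both differing from the plate sample mean at a set confidence after two filtering rounds, in either direction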;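 further: slope of fluorescence scaled to starting intensity during 10 to 20 s after thallium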
Target sequence (Q9H2X9 whole entry, looked up): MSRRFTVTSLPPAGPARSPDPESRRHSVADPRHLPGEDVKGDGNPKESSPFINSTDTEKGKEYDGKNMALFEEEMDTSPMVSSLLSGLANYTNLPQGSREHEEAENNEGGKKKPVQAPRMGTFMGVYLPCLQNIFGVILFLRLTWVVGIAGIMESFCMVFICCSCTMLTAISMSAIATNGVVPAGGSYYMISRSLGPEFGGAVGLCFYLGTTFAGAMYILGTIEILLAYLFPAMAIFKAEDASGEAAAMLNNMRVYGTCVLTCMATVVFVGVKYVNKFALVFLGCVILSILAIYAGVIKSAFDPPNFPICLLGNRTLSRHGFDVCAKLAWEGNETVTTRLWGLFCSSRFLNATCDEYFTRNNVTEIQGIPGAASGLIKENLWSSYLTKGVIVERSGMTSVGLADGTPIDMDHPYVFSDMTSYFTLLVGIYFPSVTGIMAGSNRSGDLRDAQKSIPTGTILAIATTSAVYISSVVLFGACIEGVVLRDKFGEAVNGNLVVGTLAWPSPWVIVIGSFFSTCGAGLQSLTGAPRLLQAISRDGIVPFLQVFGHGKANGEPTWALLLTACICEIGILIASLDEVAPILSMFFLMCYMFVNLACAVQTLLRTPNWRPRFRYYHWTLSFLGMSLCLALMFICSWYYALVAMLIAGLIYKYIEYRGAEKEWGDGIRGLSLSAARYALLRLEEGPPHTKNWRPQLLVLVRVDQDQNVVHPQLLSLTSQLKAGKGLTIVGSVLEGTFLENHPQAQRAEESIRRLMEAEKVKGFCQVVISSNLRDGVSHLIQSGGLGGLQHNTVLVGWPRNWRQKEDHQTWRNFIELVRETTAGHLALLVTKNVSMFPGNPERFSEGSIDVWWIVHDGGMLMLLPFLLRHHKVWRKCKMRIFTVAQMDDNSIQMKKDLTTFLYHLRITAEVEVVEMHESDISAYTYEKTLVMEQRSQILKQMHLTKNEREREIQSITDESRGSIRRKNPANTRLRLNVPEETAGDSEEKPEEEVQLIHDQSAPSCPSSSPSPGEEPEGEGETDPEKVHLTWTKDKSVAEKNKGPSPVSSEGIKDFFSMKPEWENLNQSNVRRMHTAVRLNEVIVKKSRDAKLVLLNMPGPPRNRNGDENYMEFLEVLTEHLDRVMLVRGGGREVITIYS
Efflux pump mplx – inhibitors of Candida antifungal efflux pumps expressed in yeast; inhibition, % at 10 µM; AID 485275; 330,000 compounds, 0.44% hits; S. cerevisiae Candida pump triplex, Nile Red efflux;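 active means plate passing quality check with inhibition over a set limit, or well fluorescence over plate mean plus 4 SD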;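 further: Nile Red retained in pooled yeast measured as flow cytometry median fluorescence; higher means more Nile Red kept so more efflux inhibition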
Each line names hits and unclear results; the compound was inactive in the other large screens. Sampled rows, rich in hits. Any-hit rate of the full collection: about 3.3%.

COc1ccc(C(=O)OC(C)C(=O)NC2CCCCC2C)cc1S(=O)(=O)N1CCOCC1 (centres undefined)	none (no result: PHOSPHO1 block, KCC2 mod)
O=C(CSc1nnnn1-c1ccccc1)Nc1ccc(N2CCOCC2)cc1	none
Cc1cccc(Nc2nc(-c3ccc4c(c3)OCCO4)cs2)c1	PHOSPHO1 block 73
Cc1ccc(S(=O)(=O)CCC(=O)Nc2nc(-c3ccccn3)cs2)cc1	none (no result: Calb FLC, PHOSPHO1 block, KCC2 mod)
Cc1nn(CC2CC2)c(=O)n1-c1ccccc1	none
CCC(C)[C@H](NC(=O)[C@@H]1CSC2c3ccccc3C(=O)N21)C(=O)NC1CCCC1 (some centres undefined)	none (no result: KCC2 mod)
COc1ccc(-c2cc(-c3nnc(COC(=O)c4ccncc4)o3)c3ccccc3n2)cc1OC	Cardio protect 79
C=CCc1cccc(/C=N/NC(=O)c2ccc3nc[nH]c3c2)c1O	Cardio protect 50 (no result: KCC2 mod)
O=C(O)c1cc(-c2ccc3c(c2)OCCO3)n[nH]1	PHOSPHO1 block 60.1
Cc1ccc(C(C(=O)NCCc2ccccc2)N(C(=O)c2csnn2)C2CC2)cc1 (centres undefined)	none (no result: KCC2 mod)
COc1ccc(OC(C)C(=O)Nc2ccc([N+](=O)[O-])cc2)cc1 (centres undefined)	none
O=C(Nn1c(O)c(C=C2N=c3ccccc3=N2)sc1=S)c1ccc(Cl)cc1	none (no result: KCC2 mod)
CCCCCC(=O)N/N=C(\C)c1ccccn1	Cardio protect 61
O=C(NCC1CCCO1)C1CCCN1C(=O)Nc1ccc(Cl)cc1 (centres undefined)	PHOSPHO1 block 60
CCN(CC)CCOCCn1c(C)ccc1C	none (no result: Calb FLC, PHOSPHO1 block, KCC2 mod, Efflux pump mplx)
COc1ccc(Cl)cc1Nc1nc(-c2sc(NC(=O)CC(C)C)nc2C)cs1	PHOSPHO1 block 93.8
O=C1NC(=O)/C(=C/c2ccccc2Oc2ccc(Cl)cc2)S1	Calb FLC 78.9 (no result: KCC2 mod)
C/C(=N\NC(=O)CN(c1ccccc1)S(C)(=O)=O)c1ccccc1O	Cardio protect 59.2
COC(=O)c1sc(NC(=S)NC(=O)c2ccccc2)nc1C	KCC2 mod 35
CCC1(c2ccc(F)cc2)NC(=O)N(CC(=O)NC2CCCCCC2)C1=O (centres undefined)	none (no result: Calb FLC, PHOSPHO1 block, KCC2 mod)
COc1ccc(CNC(=O)C(c2ccc(C)cc2)N(Cc2cccs2)C(=O)c2ccc3c(c2)OCCO3)cc1 (centres undefined)	Cardio protect 61.2
Cc1ccc(NC(=O)CN2C(=O)S/C(=C\c3cccn3-c3cccc(C(=O)O)c3)C2=O)c(C)c1	PHOSPHO1 block 102
Cc1sc2nc(CSCC(=O)NC(C)(C)C)[nH]c(=O)c2c1C	none
O=C(COc1ccccc1-c1ccccc1)N/N=C/c1ccccn1	none
CC(=O)N1N=C(c2ccncc2)OC12CCCCC2	PHOSPHO1 block 62.3
Cc1ccc(-n2c(N)c(-c3nc4ccccc4n3C)sc2=S)cc1	PHOSPHO1 block 69.2 (no result: KCC2 mod)
CC1(C)CC[C@@]23CC[C@]4(C)[C@@](OC2=O)(C3C1)[C@H]1O[C@H]1C1[C@@]2(C)CC[C@H](O)C(C)(C)C2CC[C@]14C (some centres undefined)	none (no result: Cardio protect, PHOSPHO1 block, KCC2 mod)
CCn1c(Sc2nc(C)nc3scc(-c4cccs4)c23)n[nH]c1=O	Calb FLC 95
Cc1cccc(-n2c(C)cc(C=C3C(=O)c4ccccc4C3=O)c2C)c1	PHOSPHO1 block 99
Cc1[nH]c2ccccc2c1/C=C/c1cc[n+](C)cc1	Calb FLC 104.2 (no result: Efflux pump mplx)
CCn1c(-c2ccc(C)cc2)n[nH]c1=S	PHOSPHO1 block 100 (no result: KCC2 mod)
COc1cc2c(cc1OC)CN(CC(=O)Nc1ccccc1C#N)CC2	Cardio protect 74.2
Cc1cccc(OCc2nnc(SCC(=O)N(c3ccccc3)C3CCS(=O)(=O)C3)o2)c1 (centres undefined)	none (no result: Calb FLC, PHOSPHO1 block, KCC2 mod)
COC(=O)/C=c1/s/c(=C(\C#N)C(=O)NCc2ccco2)n(-c2ccc(C)cc2)c1=O	none (no result: KCC2 mod)
O=C(Cc1nc2ccccc2s1)c1ccc(O)cc1O	Calb FLC 91.3 (no result: Cardio protect)
Cc1ccccc1OCCN1C(=O)c2ccccc2C1=O	none
COC(=O)Cn1nc(-c2ccccc2)c2ccccc21	Calb FLC 86
COc1ccc(/C=C(/NC(=O)c2ccco2)C(=O)N2CCOCC2)cc1	none (no result: KCC2 mod)
Cc1sc2nc(CSCC(=O)N(C)c3ccccc3)[nH]c(=O)c2c1C	Cardio protect 65.5
CC(c1ccc(Cl)cc1)n1c(-c2ccc3ccccc3n2)n[nH]c1=S (centres undefined)	Calb FLC 79.1 (no result: KCC2 mod)
CCCOC(=O)Nc1nc2ccccc2o1	none (no result: KCC2 mod)
Cc1ccccc1-c1cc(C(=O)Nc2sc(C)c(C)c2C(N)=O)c2ccccc2n1	none
O=C(NC(=S)Nc1nc2c(ccc3ccccc32)s1)c1cccs1	KCC2 mod 17
Cc1ccnc(NC(=O)CNC(=O)c2cccs2)c1	none (no result: PHOSPHO1 block, KCC2 mod)
N=c1c2c(-c3ccccc3)c(-c3ccccc3)oc2ncn1CCN1CCOCC1	none
CC(C)CCN1C(=O)c2ccc(C(=O)Nc3cc(C(=O)O)cc(C(=O)O)c3)cc2C1=O	none (no result: KCC2 mod)
OCc1nc2ccccc2n1CCCCOc1ccccc1	none (no result: PHOSPHO1 block, KCC2 mod)
Clc1nc2sccn2c1/C=N/n1cnc2ccccc21	Cardio protect 66
Cc1nc(NC(=O)c2ccc(Cl)cc2)sc1Cc1ccc2c(c1)OCO2	PHOSPHO1 block 71
O=[N+]([O-])c1cc2c(c(CSc3nnc(Nc4ccccc4)s3)c1)OCOC2	PHOSPHO1 block 100
C[C@@H](C(=O)N1CCNCC1)n1cc(CCCN=C(N)N)nn1	KCC2 mod 2 (no result: Efflux pump mplx)
CC(C)CCN1C(=O)c2ccc(C(=O)Nc3ccc(Br)cc3C(=O)O)cc2C1=O	Calb FLC 82 (no result: KCC2 mod)
N#Cc1ccccc1S(=O)(=O)N1CCN(C(=O)C2CCCCC2)CC1	none (no result: Calb FLC, PHOSPHO1 block, KCC2 mod)
COc1cccc(/C=N/NC(=O)C(=O)Nc2ccccc2OC(F)(F)C(F)F)c1O	Calb FLC 109
CCCCNC(=S)N=Nc1c(O)n(Cc2ccccc2)c2ccccc12	KCC2 mod 8.82
Cn1c(=O)c2c(ncn2CC(=O)N2CCN(S(=O)(=O)c3ccccc3)CC2)n(C)c1=O	none (no result: KCC2 mod)
N#Cc1c(-c2ccc(Cl)cc2)cc(-c2ccccc2)nc1SCC(=O)O	Calb FLC 88.2 (no result: KCC2 mod)
C[C@H](N)c1nnc(SCC(=O)c2ccc(Cl)cc2)o1	none (no result: KCC2 mod)
COc1ccc(CCCC(=O)N/N=C/c2cccc(OC)c2O)cc1C	Cardio protect 53
COc1ccc(NC(=O)Nc2cc(C(C)(C)C)on2)cc1OC	none (no result: KCC2 mod)
COC(CN(C)C(=O)c1ccc2c(c1)NC(=O)c1ccccc1S2)OC	Calb FLC 119.6 (no result: KCC2 mod)
COc1cccc(/C=N/NC(=O)C(=O)NCc2cccnc2)c1O	Cardio protect 79
[O-][N+]1=c2ccc(Nc3ccccc3)cc2=NC12CCCCC2	Calb FLC 108
O=C(COc1ccc([N+](=O)[O-])cc1)Nc1nc(-c2ccccn2)cs1	Cardio protect 71.3 (no result: PHOSPHO1 block, KCC2 mod)
CCC(=O)Nc1nc2ccccc2n1CCN1CCOCC1	none (no result: KCC2 mod)
COCCNC(=O)CN(c1ccc(F)cc1)S(=O)(=O)c1ccc2c(c1)OCCO2	none (no result: KCC2 mod)
O=C(Cn1cnc2c(nnn2Cc2ccc(Cl)cc2)c1=O)N1CCCc2ccccc21	none
CCN(CC)c1ncnc2c1ncn2[C@H]1CN(Cc2ccncc2)C[C@@H](CO)O1	none (no result: Calb FLC, PHOSPHO1 block, KCC2 mod, Efflux pump mplx)
